L3MBTL1 inh: L3MBTL1 (human) inhibition | AlphaScreen L3MBTL1–H3K9me1 peptide binding | hit rate 0.66% among 230,000 | Q9Y468 | Potency, µM (series often up to 57.1 µM), inactives show at the top dose activity, negative = inhibition, actives largely listed as inhibitors; note: potency is the fitted concentration of half-maximal effect; % is set by controls: 0 for no effect and ±100 for the full control effect; nearly all actives have a fitted effect of over 60% in size
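L3MBTL1 (50 nM) pre-complexed 30 min with biotinylated H3(1-15)K9me1 peptide (75 nM), then compounds added for 30 min at room temperature; AlphaScreen streptavidin donor/nickel chelate acceptor beads (10 ug/mL final) read after 30 min dark incubation.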
JMJD2E inh: inhibitors of human JMJD2E histone demethylase | B2RXH2 | JMJD2E catalytic domain, FDH-coupled NADH fluorescence (FDH is formaldehyde dehydrogenase) | Potency, µM (series often up to 57.1 µM), without a hit: top-dose activity change, negative = inhibition, hits mostly inhibitors | hit rate 1.6% among 230,000 | AID 2147; active = well fitted inhibition curve with a large enough effect, not every such curve was filed as active; inconclusive = small, poorly fitted or top-dose-only effect, or another doubt; inactive = no such curve, though single readings can be large or run the other way;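 note: potency is the fitted concentration of half-maximal effect; 0% = wells with enzyme and -100% = buffer wells without enzyme; nearly all actives have a fitted effect of over 50% in size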
JMJD2A Tudor: JMJD2A Tudor domain (human) inhibition. O75164. AlphaScreen JMJD2A-Tudor / H3K4me3 peptide binding. Potency, µM (series often up to 114 µM), inactives show at the highest dose activity change, negative = inhibition, most hits filed as inhibitors. hit rate 4.4% among 390,000; note: potency is the fitted concentration of half-maximal effect; % is set by controls: 0 for no effect and ±100 for the full control effect; nearly all actives have a fitted effect of over 50% in size
Target sequence (O75164 whole entry, looked up, the tested form may be a part): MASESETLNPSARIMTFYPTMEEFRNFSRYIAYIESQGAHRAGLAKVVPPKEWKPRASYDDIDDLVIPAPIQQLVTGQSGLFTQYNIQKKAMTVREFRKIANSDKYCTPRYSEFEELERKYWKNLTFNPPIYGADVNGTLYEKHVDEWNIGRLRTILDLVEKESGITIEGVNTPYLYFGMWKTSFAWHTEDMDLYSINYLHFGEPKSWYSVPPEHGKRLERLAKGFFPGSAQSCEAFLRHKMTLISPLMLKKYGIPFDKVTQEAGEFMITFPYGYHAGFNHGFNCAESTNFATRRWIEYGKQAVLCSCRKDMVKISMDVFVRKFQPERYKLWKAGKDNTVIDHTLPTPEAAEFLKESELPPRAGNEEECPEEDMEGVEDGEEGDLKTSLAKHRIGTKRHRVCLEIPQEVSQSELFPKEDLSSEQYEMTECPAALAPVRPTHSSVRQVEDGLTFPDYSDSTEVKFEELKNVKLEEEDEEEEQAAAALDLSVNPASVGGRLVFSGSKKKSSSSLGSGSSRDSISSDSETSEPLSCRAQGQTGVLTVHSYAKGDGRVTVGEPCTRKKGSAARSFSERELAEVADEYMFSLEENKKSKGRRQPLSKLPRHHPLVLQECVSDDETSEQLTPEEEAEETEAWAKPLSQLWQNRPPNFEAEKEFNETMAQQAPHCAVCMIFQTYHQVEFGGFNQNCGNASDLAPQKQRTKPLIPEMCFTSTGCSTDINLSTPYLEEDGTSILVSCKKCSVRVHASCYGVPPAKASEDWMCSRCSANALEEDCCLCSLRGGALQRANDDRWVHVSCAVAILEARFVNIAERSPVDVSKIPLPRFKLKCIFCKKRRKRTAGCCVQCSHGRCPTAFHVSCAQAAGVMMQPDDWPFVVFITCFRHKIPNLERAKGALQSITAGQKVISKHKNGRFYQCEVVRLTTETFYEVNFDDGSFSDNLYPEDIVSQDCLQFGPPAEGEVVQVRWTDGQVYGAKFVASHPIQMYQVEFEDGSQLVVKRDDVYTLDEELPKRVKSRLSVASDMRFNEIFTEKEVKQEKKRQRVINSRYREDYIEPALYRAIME
BAZ2B block: BAZ2B (human) inhibition. AID 504333. AlphaScreen BAZ2B-H3K14Ac peptide displacement. Potency, µM (series often up to 114 µM), inactives show top-dose activity change, negative = inhibition, most hits filed as inhibitors. hit rate 4.4% among 360,000. Q9UIF8; note: potency is the fitted concentration of half-maximal effect; % is set by controls: 0 for no effect and ±100 for the full control effect; nearly all actives have a fitted effect of over 60% in size
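Complex of BAZ2B and biotin-H3K14Ac (50 nM apiece) forms over 30 min at RT, then faces library compounds up to 110 uM for another 30 min; AlphaScreen beads added, 20 min dark incubation, luminescence read.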
PI5P4Ka inh: PI5P4K alpha (human) kinase inhibition; P48426; PI5P4Kalpha enzyme, ADP-Glo luminescence, 60 min; active compounds read low; max response, %; hit rate 1.2% among 330,000; active = max response of -50% or lower; inconclusive = between -30% and -50%; inactive = -30% or higher; note: value at the top dose of about 77 µM; % is set by controls: 0 for no effect and ±100 for the full control effect
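PI5P4Kalpha ADP-Glo assay; 5 microM ATP final; 60 min RT reaction; HEPES pH 7.4/EGTA/CHAPS, 5% DMSO; controls lacking substrate or enzyme; luminescent end-point.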
HP1b chromo inh: inhibitors of HP1-beta chromodomain binding to methylated histone tails; AID 540317; Potency, µM (highest dose often 114 µM), inactives show at the top dose activity change, negative = inhibition, most hits filed as inhibitors; P83916; hit rate 0.56% among 390,000; AlphaScreen HP1-beta / biotin-H3K9me3 peptide binding; note: potency is the fitted concentration of half-maximal effect; nearly all actives have a fitted effect of over 70% in size
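AlphaScreen: HP1-beta (50 nM) preformed 30 min with biotin-H3(1-18)K9me3 peptide (50 nM) in PBS pH 7.4, 0.01% Tween-20. Compound added for 30 min at RT, then streptavidin donor/nickel chelate acceptor beads (10 ug/mL) for 30 min.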
The depositor's hits bear a star; [ ] = another dose, or the depositor's remark. Compounds with a hit are over-represented: about 5.7% of the library has one in this group of screens. Unless noted, calls come from the whole dose curve; as a rule, active = well fitted inhibition curve with a large enough effect; inconclusive = small, poorly fitted or top-dose-only effect; inactive = no such curve, though single readings can be large or run the other way.

`COc1ccc2nc(-c3ccc(N(C)C)cc3)sc2c1` gave JMJD2A Tudor -10%.
`O=C(NCc1nnc(-c2cc3ccccc3[nH]2)o1)c1ccccc1` gave JMJD2A Tudor -20%.
`CCOc1cc(-c2nnc(SCC(=O)NCc3ccccc3)nc2-c2ccc(OC)c(OCC)c2)ccc1OC` gave JMJD2A Tudor inconclusive, BAZ2B block 50µM* and HP1b chromo inh 7%.
CCCC1O[C@@H]2CC3C4CCC5=CC(=O)C=C[C@]5(C)C4C(OC(C)=O)C[C@]3(C)[C@]2(C(=O)COC(C)=O)O1 (some centres undefined) was read as L3MBTL1 inh -5%, JMJD2E inh 3%, JMJD2A Tudor 18µM*, BAZ2B block -7%, PI5P4Ka inh -5 and HP1b chromo inh -17%.
For CCN(C(=O)COC(=O)c1c(NC(C)=O)sc(C)c1C)c1c(N)n(Cc2ccccc2)c(=O)[nH]c1=O the results were JMJD2A Tudor -5%, PI5P4Ka inh 2 and HP1b chromo inh 21%.
`CC(C)=CC(=O)Oc1ccc(C(=O)N(C)c2ccccc2I)cc1` gave JMJD2A Tudor -14% and HP1b chromo inh 40%.
Cc1ccc(N=Nc2c(C)[nH]n(C(N)=S)c2=O)cc1C was read as L3MBTL1 inh 2%, JMJD2E inh 0%, JMJD2A Tudor -9%, BAZ2B block 7%, PI5P4Ka inh -21 and HP1b chromo inh 2%.
For CC(=O)N1CCN(C)CC1 the results were JMJD2E inh 4%.
`C#CCOCCOCCOCCNc1nc(N2CCN(C(=O)CCCCCCCCCCNC(=O)Cn3cc(CCCCCN)nn3)CC2)nc(N2CCN(C(=O)CCCCCCCCCCNC(=O)Cn3cc(CCCCCN)nn3)CC2)n1` gave L3MBTL1 inh 16%, JMJD2A Tudor 56µM*, BAZ2B block 56µM*, PI5P4Ka inh -64* and HP1b chromo inh inconclusive.
Screening CCOc1ccccc1NC(=O)c1c(NC(=O)Cc2ccccc2)sc2c1CCCC2 returned JMJD2A Tudor -4%, BAZ2B block 1% and HP1b chromo inh 32%.
`O=C(C1=C(O)C(=O)N(c2ncccn2)C1c1ccc(Cl)c(Cl)c1)c1ccco1` (centres undefined) gave L3MBTL1 inh -9%, JMJD2E inh inconclusive, JMJD2A Tudor 7.1µM*, BAZ2B block 79µM* and HP1b chromo inh inconclusive.
For COc1cc2c(cc1/C=C1/NC(=O)N(CC(=O)Nc3ccccc3)C1=O)OCO2 the results were L3MBTL1 inh 0%, JMJD2E inh 21%, JMJD2A Tudor -8%, BAZ2B block -18%, PI5P4Ka inh -15 and HP1b chromo inh 4%.
`c1ccc(-c2cn(C[C@H]3CC[C@@H]([C@@H]4CC[C@H](Cn5cc(-c6ccccn6)nn5)O4)O3)nn2)nc1` gave L3MBTL1 inh 2.5µM*, JMJD2A Tudor 3.2µM*, BAZ2B block 0.71µM*, PI5P4Ka inh 1 and HP1b chromo inh 33%.
`COc1ccc(Cl)cc1NC(=O)c1ccc(CN2C(=O)CCn3nc(C)cc32)cc1` gave JMJD2A Tudor -11%, BAZ2B block -11% and HP1b chromo inh 3%.
`Cc1cc(C)c(Nc2n[nH]c(=S)s2)cc1C` gave PI5P4Ka inh -90*.
For COc1ccc(C(=O)/C=C/c2ccccc2)c(O)c1 the results were L3MBTL1 inh inconclusive, JMJD2E inh 4%, JMJD2A Tudor inconclusive, BAZ2B block 45µM*, PI5P4Ka inh 8 and HP1b chromo inh inconclusive.
`COc1cc2c(cc1CN1CCN(C(=O)c3cc(OC)c(OC)c(OC)c3)CC1)OCO2` gave L3MBTL1 inh 0%, JMJD2A Tudor 25µM*, BAZ2B block 56µM*, PI5P4Ka inh -2 and HP1b chromo inh -38%.
CCc1nnc(NC(=O)c2ccc(S(=O)(=O)N(CCOC)CCOC)cc2)o1 was read as L3MBTL1 inh -28%, JMJD2E inh -4%, JMJD2A Tudor 45µM*, BAZ2B block 28µM*, PI5P4Ka inh -2 and HP1b chromo inh 42%.
Screening COc1ccc(C(=O)N(Cc2ccc(N(C)C)cc2)Cc2ccco2)cc1Cl returned JMJD2A Tudor 35µM*, BAZ2B block 20µM* and HP1b chromo inh inconclusive.
COC(=O)c1cc2oc(C)cc2n1Cc1ccc(Br)cc1F was read as JMJD2A Tudor -12%, BAZ2B block inconclusive and HP1b chromo inh -10%.
COc1cc(C2OCC3C(c4ccc(OC5OC(CO)C(O)C(O)C5O)c(OC)c4)OCC23)ccc1O (centres undefined) was read as L3MBTL1 inh 2%, JMJD2E inh 28µM*, JMJD2A Tudor -35%, BAZ2B block -6%, PI5P4Ka inh -8 and HP1b chromo inh 11%.
For Oc1c(C(c2ccc(Cl)cc2)N2CCCC2)cc(Cl)c2cccnc12 (centres undefined) the results were L3MBTL1 inh inconclusive, JMJD2E inh inconclusive, JMJD2A Tudor 28µM*, BAZ2B block 32µM*, PI5P4Ka inh inconclusive and HP1b chromo inh 11%.
For N=C(N)c1ccc(N=Nc2c(O)ccc3c2[nH]c2ccccc23)cc1 the results were JMJD2A Tudor 56µM*, PI5P4Ka inh -71* and HP1b chromo inh 71µM*.
O=C(O)c1cccc(-c2ccc(/C=N/Nc3ccc([N+](=O)[O-])cc3)o2)c1 was read as JMJD2E inh inconclusive, JMJD2A Tudor -27%, BAZ2B block 45µM*, PI5P4Ka inh -21 and HP1b chromo inh -21%.
`O=C(Cc1cccs1)Nc1nnc(SCC(=O)NC2CCCCC2)s1` gave L3MBTL1 inh -11%, JMJD2E inh 2%, JMJD2A Tudor -17%[57.1 µM], BAZ2B block 0%, PI5P4Ka inh -25 and HP1b chromo inh 5%.
Screening COc1cccc(NC(=O)C2C3C=CC(C3)C2C(=O)O)c1 (centres undefined) returned L3MBTL1 inh -3%, JMJD2A Tudor -19%, BAZ2B block -7%, PI5P4Ka inh 0 and HP1b chromo inh 26%.
For O=C(O)c1cc([N+](=O)[O-])cc2c1nnn2O the results were L3MBTL1 inh -26%, JMJD2E inh 2%, JMJD2A Tudor -27%, PI5P4Ka inh -67* and HP1b chromo inh -22%.
For CC1(C)CC(=O)C(Sc2ccccc2[N+](=O)[O-])=C(O)C1 the results were L3MBTL1 inh 3%, JMJD2E inh inconclusive, JMJD2A Tudor -23%, BAZ2B block inconclusive, PI5P4Ka inh -1 and HP1b chromo inh 26%.
Cc1occc1C(=O)Nc1ccc(S(N)(=O)=O)cc1 was read as L3MBTL1 inh -20%, JMJD2E inh -9%, JMJD2A Tudor 22µM*, BAZ2B block -13%, PI5P4Ka inh -23 and HP1b chromo inh inconclusive.
